# Sampled rows, rich in hits. Any-hit rate of the full collection: about 12%.
# MARV entry inh: qHTS for inhibitors of binding or entry into cells for Marburg Virus; Marburg virus pseudotyped entry inhibition, cell reporter; Potency, µM (doses to about 37.8 µM), inactives show top-dose activity change, negative = inhibition, most hits filed as inhibitors; hit rate 1.8% among 300,000; AID 540276, 2011; calls by dose curve; tested in HEK293 cells; note: potency is the fitted concentration of half-maximal effect; % is set by controls: 0 for no effect and ±100 for the full control effect
# LASV entry inh: qHTS for Inhibitors of binding or entry into cells for Lassa Virus; Potency, µM (top dose mostly 37.9 µM), for the others: top-dose activity change, negative = inhibition, usual class: inhibitors; hit rate 1.2% among 300,000; Lassa virus pseudotype entry inhibition, cell reporter; calls by dose curve; tested in HEK293 cells; note: potency is the fitted concentration of half-maximal effect; % is set by controls: 0 for no effect and ±100 for the full control effect; nearly all actives have a fitted effect of over 50% in size
# Cycloheximide cs: Cycloheximide Counterscreen for Small Molecule Inhibitors of Shiga Toxin; max response, %; cell reporter, cycloheximide protein synthesis inhibition counterscreen; hit rate 12% among 300,000; AID 2314, 2010; in the data active = max response mostly above about 13%, no sharp cut-off; inactive = mostly below about 14%; note: read at 38.3 µM for the half of the compounds with a filed dose; 0% is about no effect
# Shiga toxin inh: A qHTS for Small Molecule Inhibitors of Shiga Toxin | AID 2315, 2010 | inhibition, % at 38.7 µM | Vero cells, Shiga toxin protein synthesis inhibition reporter | hit rate 9.2% among 290,000; in the data active = inhibition mostly above about 28%, no sharp cut-off; inactive = mostly below about 43%; note: 0% is about no effect
# Numbers without * were called inactive; ? = inconclusive; . = no result given; + = active, no number; ! = not active in a repeat; [ ] = another dose, or the depositor's remark.
SMILES,MARV entry inh,LASV entry inh,Cycloheximide cs,Shiga toxin inh
Cc1ccc(NC(=O)N2CCN(C)CC2)cc1NC(=O)N1CCN(C)CC1,9%[46.1 µM],-17%,12*,49
CC(C)(C)c1ccc(C(=O)N2CCN(c3nc4ccccc4o3)CC2)cc1,.,.,-2,-2
CC(=O)N1c2ccc(S(=O)(=O)NCC3CCC(C(=O)N4CCCC(C)C4)CC3)cc2CC1C (stereo not drawn),.,.,-2,-5
O=C(CSc1nc2ccccc2s1)N1CCOCC1,?,9%,29*,+
CC(C)Cc1nn2c(=O)cc(COC(=O)c3ccccc3NC(=O)c3ccccc3)nc2s1,.,26%[46.1 µM],.,.
CN1C(=O)/C(=C\c2ccco2)N=C1c1ccc(Cl)cc1Cl,4%[46.1 µM],?,28*,74*
CCCC(=O)Oc1ccc(-c2nccc(C(OC)OC)n2)cc1,?,15%[46.1 µM],22,52*
O=C(Nc1ccc2c(c1)OCO2)c1cccc(S(=O)(=O)N2CCCC2)c1,?,9%,24*,41*
CSc1nc2ccc(NC(=O)c3ccc(=O)[nH]c3)cc2s1,7%[46.1 µM],-21%[46.1 µM],9,-6
O=C(Nc1ccc2nc3ccccc3nc2c1)c1ccccc1,?,11µM*,40*,25*
CC(=O)Nc1cccc(-c2nc(-c3ccccc3)no2)c1,.,21%[46.1 µM],.,.
CCOC(=O)c1cc(NC(=O)COC)ccc1O,.,.,1,-21
CCCc1cc(=O)oc2cc(C)cc(OCC(=O)Nc3ccccn3)c12,.,.,20*,11
Cc1ccc(/C(O)=C2\C(=O)C(=O)N(Cc3ccco3)[C@@H]2c2cccs2)cc1,2%,.,.,.
O=C(NCc1cccnc1)C(=O)Nc1nccs1,.,.,4,3
CC(C)N1CCc2c(sc(NC(=S)NC(=O)c3ccccc3)c2C#N)C1,7%[46.1 µM],13%,45*,39*
COc1ccc(S(=O)(=O)N/N=C(/C)c2ccncc2)cc1,2%[46.1 µM],16%[46.1 µM],-3,11
NS(=O)(=O)c1ccc(N2C(=O)C(=O)/C(=C(/O)c3ccccc3)C2c2ccc(Cl)cc2)cc1 (stereo not drawn),.,.,11*,25
CCC1(C)CC(=O)c2c(ccc3oc(C(=O)NCc4ccccc4)c(C)c23)O1 (stereo not drawn),-27%[46.1 µM],?,.,.
CN1C(=O)C2(Oc3ccccc3C3CC(c4ccccc4)=NN32)c2ccccc21 (stereo not drawn),?,10%,28*,78*
CCCc1ccc(OCc2nc(-c3ccc(NC(=O)c4cccs4)cc3)no2)cc1,?,10%,80*,176*
CSc1ccccc1NC(=O)Nc1cccc(Cl)c1C,.,.,21,17
O=C(Cc1ccc(Br)cc1)N1CCN(c2ccccc2O)CC1,-13%[46.1 µM],14%,36*,95*
Cc1ccc(-n2cc(CNCCN3CCOC3=O)c(-c3cccc(C)c3)n2)cc1,?,?,16*,54*
CC(=O)N/C(=C\c1ccccc1)C(=O)OCC(=O)NC1CCCC1,11%,4%,-1,-6
SMILES,MARV entry inh,LASV entry inh,Cycloheximide cs,Shiga toxin inh
CCOC(=O)C1(C)C=C(Nc2cccc(C(=O)O)c2)C(=O)N1c1cccc(C(=O)O)c1 (stereo not drawn),20%[46.1 µM],3%[46.1 µM],.,.
CCOc1ccc(CCNC(=O)CS(=O)(=O)Cc2nc(-c3cccc(Cl)c3)oc2C)cc1,-12%[46.1 µM],-3%[46.1 µM],.,.
COc1cc2c(cc1NC(=O)COc1ccccc1OC)oc1ccccc12,-25%,1%,5,36
CN(C)CCCNC(=S)NCC(c1ccc(Cl)cc1Cl)c1c[nH]c2ccccc12 (stereo not drawn),?,10µM*,-3,-13
CCN(CC)c1ccc(NC(=O)c2cncc(Br)c2)cc1,4%[46.1 µM],0%,43*,60*
Cn1nc(C(F)(F)F)cc1-c1ccc(S(N)(=O)=O)s1,0%[46.1 µM],9%,38*,68*
COc1ccc(CCN2C(=O)CN(C3CCCCCC3)C(=O)C2c2ccc(C)cc2)cc1OC (stereo not drawn),.,10%[46.1 µM],.,.
Cn1c(SCC(=O)NCc2ccco2)nc2ccccc2c1=O,10%,13%,7,73*
Cc1cc(C)c(C(=O)CSc2nc3ccccc3c(=O)[nH]2)cc1C,5%,18%,-1,-2
COC[C@H]1OC(=O)c2coc3c2[C@@]1(C)C1=C(C3=O)C2CCC(=O)[C@@]2(C)C[C@H]1OC(C)=O (stereo partly drawn),0.045µM*!,?,14,-11
O=C(c1cc2c(=O)oc3ccccc3c2s1)N1CCN(c2cccc(Cl)c2)CC1,0%[46.1 µM],-17%[46.1 µM],.,.
COc1cc(C(=O)N2CCc3c([nH]c4ccccc34)C2c2ccc(F)cc2)cc(OC)c1OC (stereo not drawn),.,8.9µM*,.,.
C=CCNc1ncnc2c1cnn2-c1ccc(OC)cc1,?,?,30*,61*
CCC(C)(C)NC(=O)c1ccc2c(c1)OCCO2,?,26%,16*,45
O=C(CCN1CCC(c2ccccc2)C1)c1ccccc1 (stereo not drawn),-19%,-24%,5,-13
C[C@@H]1CC[C@H]2C(=O)N(CC3CCCCC3)C[C@H](O)CN2[C@@H]1c1ccc(Br)cc1,0%[14.2 µM],.,.,.
CCOC(=O)N1CCN(c2c(-c3ccccc3)c3cc(Cl)ccc3[nH]c2=O)CC1,3%,?,3,-16
CCC(NC(=O)Cc1c(C)c2cc3c(cc2oc1=O)OC(C)(C)CC3)C(=O)O (stereo not drawn),.,.,21*,23
Oc1ccc(Br)cc1C1C=C(c2ccc3c(c2)OCO3)NC(c2ccc(F)c(Br)c2)N1 (stereo not drawn),.,.,54*,93*
CCCCN(C(=O)CNC(=O)c1cccs1)C(C(=O)NC1CCCC1)c1ccncc1 (stereo not drawn),-6%[46.1 µM],-8%[46.1 µM],28*,46
Cc1occc1C(=O)Nc1cccc(C(=O)O)c1,-1%,-20%,20*,34
O=S(=O)(Nc1cccc(S(=O)(=O)N2CCCCC2)c1)c1ccccc1F,?,3%,.,.
Cc1ccc(-n2c(=O)c3sccc3n(CC(=O)NC3CCCCC3)c2=O)cc1,.,.,12,112*
O=C(c1ccco1)N1CCN(Cc2c(Cl)cccc2Cl)CC1,.,.,21*,110
COc1ccc(-c2nc(CN3CCC(C(=O)NCCCN4CCN(c5ccccc5F)CC4)CC3)c(C)o2)cc1OC,4.5µM*,?,.,.
SMILES,MARV entry inh,LASV entry inh,Cycloheximide cs,Shiga toxin inh
CCC(C)NC(=O)N1c2ccccc2Sc2ccccc21 (stereo not drawn),.,.,2,-2
COc1ccc(NC(=O)CSc2nnc3scc(-c4ccc(Cl)cc4)n23)cc1,23%[46.1 µM],-21%[46.1 µM],.,.
Cn1cccc1C(=O)Nc1ccc(Cl)c(S(=O)(=O)N2CCCCC2)c1,?,-8%,.,.
Cc1ccc(C(=O)NC(=S)Nc2nc(-c3cccc([N+](=O)[O-])c3)cs2)c(Cl)c1,14%[46.1 µM],16%[46.1 µM],1,-2
Cn1c(/C=C/c2cccc([N+](=O)[O-])c2)c([N+](=O)[O-])c(=O)n(C)c1=O,8.9µM*,?,-1,-22
O=C(CCC(=O)c1cccs1)OCC(=O)c1ccccc1F,?,-5%,.,.
COc1ccc(-c2csc(NC(=O)Nc3ccccc3)n2)cc1,.,.,8,41
N#C/C(=C\c1ccco1)c1nc2ccccc2s1,?,?,70*,110*
N#Cc1c(/N=C/c2cccnc2)sc2c1CCCC2,16%[46.1 µM],5%,-1,15
CSc1ccc(C2c3[nH]c4ccccc4c3CCN2C(=O)c2ccnn2C)cc1 (stereo not drawn),?,?,35*,72*
COc1ccc(C(=O)COC(=O)CCCC(=O)NC2CCCCC2)cc1,-19%,-9%,-2,-2
COC(=O)C1CCCCN1C(=O)c1ccc2oc(Cc3ccccc3)nc2c1 (stereo not drawn),-4%,-2%,67*,83*
